Experimental data from PubChem BioAssay (EPA / NIEHS).
Values joined by “and” are separate entries in the source; they are usually repeats but may differ in a detail not shown here. Equal values may be shown once. Records with an inconclusive call do not appear. Active and inactive are the calls of the source. How the source made its calls, unless noted: active means hit-call score of the fitted dose curve at least 0.9, where 1 is the maximum; inconclusive means response in the unintended direction; inactive means score below 0.9.

How the values were obtained:
[1] = CCTE_Harrill_HTTr_Apoptosis_PRF_DMEM_6hr: (Pilot) CCTE's 6-hour Apoptosis Assessment for the High-Throughput Transcriptomics (HTTr) Platform, in MCF-7 cells cultured phenol red-free DMEM + 10% charcoal-stripped fetal bovine serum, Harrill Lab (AID 2283984; active means hit-call score of the fitted dose curve at least 0.9, where 1 is the maximum; inactive means score below 0.9)
Outline: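 MCF-7 cells in phenol red-free DMEM + 10% charcoal-stripped FBS, eight-point dilution series, 6 h exposure. Caspase-3/7 activation imaged by high-content imaging with CellEvent Caspase 3/7 Green; bidirectional fit versus DMSO baseline.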

[2] = CCTE_Harrill_HTTr_Apoptosis_PRF_DMEM_24hr: (Pilot) CCTE's 24-hour Apoptosis Assessment for the High-Throughput Transcriptomics (HTTr) Platform, in MCF-7 cells cultured in phenol red-free DMEM + 10% charcoal-stripped fetal bovine serum, Harrill Lab (AID 2283986; active means hit-call score of the fitted dose curve at least 0.9, where 1 is the maximum; inactive means score below 0.9)
Outline: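 MCF-7 cells in phenol red-free DMEM with 10% charcoal-stripped FBS, exposed 24 h across an eight-point dilution series. Caspase-3/7 activation imaged with CellEvent Green by high content imaging; bidirectional fitting against DMSO.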

DIO1 (gene 1733) = experiment: CCTE_GLTED_hDIO1: CCTE's human Deiodinase 1 (DIO1) Inhibition Assay, Great Lakes Toxicology and Ecology Division (GLTED) Lab (AID 2283987);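 further: isolated human DIO1 enzyme in a cell-free setup rather than cells; enzyme activity read as free iodide liberated from substrate via Sandell-Kolthoff colorimetry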
Outline: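 Inhibition read as reduced iodide release: after 3 h of human DIO1 with chemical, free iodide is quantified colorimetrically (Sandell-Kolthoff cerium/arsenic reaction). Triplicate plates, DMSO baseline.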

[3] = molecular target: Nucleoli Translocation, AR (gene 367) (UniProt P10275); experiment: UPITT_HCI_U2OS_AR_TIF2_Nucleoli_Antagonist: University of Pittsburgh U2OS Androgen Receptor-Transcriptional Intermediary Factor 2 (AR-TIF2) Antagonism High Content Imaging Assay for Nucleoli Translocation (AID 2283997)
Sequence of Nucleoli Translocation, AR (gene 367) (P10275 whole entry, looked up): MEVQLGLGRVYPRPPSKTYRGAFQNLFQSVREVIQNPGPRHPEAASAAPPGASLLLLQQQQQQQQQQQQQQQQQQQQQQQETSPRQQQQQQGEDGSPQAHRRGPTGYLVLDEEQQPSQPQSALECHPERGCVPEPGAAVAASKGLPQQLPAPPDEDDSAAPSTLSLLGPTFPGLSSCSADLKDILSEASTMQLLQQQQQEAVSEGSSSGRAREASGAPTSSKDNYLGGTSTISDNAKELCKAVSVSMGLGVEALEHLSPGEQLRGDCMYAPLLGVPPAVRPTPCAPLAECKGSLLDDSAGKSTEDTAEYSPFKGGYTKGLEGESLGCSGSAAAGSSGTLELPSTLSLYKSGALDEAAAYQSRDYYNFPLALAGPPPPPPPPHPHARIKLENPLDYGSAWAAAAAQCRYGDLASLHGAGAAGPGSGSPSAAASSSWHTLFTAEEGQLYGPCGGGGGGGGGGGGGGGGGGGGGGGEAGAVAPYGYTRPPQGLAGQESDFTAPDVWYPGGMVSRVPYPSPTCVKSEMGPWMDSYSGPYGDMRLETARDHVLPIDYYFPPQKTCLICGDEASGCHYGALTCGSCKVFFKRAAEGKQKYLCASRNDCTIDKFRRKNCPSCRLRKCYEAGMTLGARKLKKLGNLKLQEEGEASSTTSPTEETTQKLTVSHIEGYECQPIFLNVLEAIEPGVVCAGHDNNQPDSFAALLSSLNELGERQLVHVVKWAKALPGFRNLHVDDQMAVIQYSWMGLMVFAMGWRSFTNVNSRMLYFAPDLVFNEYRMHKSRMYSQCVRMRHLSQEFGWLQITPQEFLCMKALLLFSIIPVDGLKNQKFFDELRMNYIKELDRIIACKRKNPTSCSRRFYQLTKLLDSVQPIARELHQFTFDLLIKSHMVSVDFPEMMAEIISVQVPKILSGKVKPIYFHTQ
Outline: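 Measured quantity was AR-RFP fluorescence localized to nucleoli in engineered U2OS cells also bearing TIF2-GFP, acquired on automated high-content imagers. Primary testing used 20 uM compound; actives were confirmed in triplicate wells.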

[4] = molecular target: Nucleoli Translocation, AR (gene 367) (UniProt P10275); experiment: UPITT_HCI_U2OS_AR_TIF2_Nucleoli_Agonist: University of Pittsburgh U2OS Androgen Receptor-Transcriptional Intermediary Factor 2 (AR-TIF2) Agonism High Content Imaging Assay for Nucleoli Translocation (AID 2283998)
Outline: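 Nucleolar translocation of AR-RFP, with TIF2-GFP coexpressed in human osteosarcoma U2OS, imaged by high-content fluorescence. Compounds tested singly at 20 uM final, confirmed in triplicate, then titrated 0.195–50 uM final; gain-of-signal relative to DMSO.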

[5] = molecular target: Ratio of Nucleoli Translocation and Cytoplasm, AR (gene 367) (UniProt P10275); experiment: UPITT_HCI_U2OS_AR_TIF2_Nucleoli_Cytoplasm_Ratio_Antagonist: University of Pittsburgh U2OS Androgen Receptor-Transcriptional Intermediary Factor 2 (AR-TIF2) Antagonism High Content Imaging Assay for Ratio of Nucleoli Translocation and Cytoplasm (AID 2283999);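 further: antagonists lower the DHT-driven ratio of nucleolar to cytoplasmic red signal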
Sequence of Ratio of Nucleoli Translocation and Cytoplasm, AR (gene 367) (P10275 whole entry, looked up): as above
Outline: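 U2OS cells co-expressing RFP-tagged human AR and GFP-tagged TIF2, antagonist mode with DHT as baseline. Nucleolar-to-cytoplasmic red fluorescence ratio imaged by high-content microscopy; final compound 20 uM (0.2% DMSO) primary, 0.195–50 uM (0.5% DMSO) concentration-response.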

[6] = molecular target: Ratio of Nucleoli Translocation and Cytoplasm, AR (gene 367) (UniProt P10275); experiment: UPITT_HCI_U2OS_AR_TIF2_Nucleoli_Cytoplasm_Ratio_Agonist: University of Pittsburgh U2OS Androgen Receptor-Transcriptional Intermediary Factor 2 (AR-TIF2) Agonism High Content Imaging Assay for Ratio of Nucleoli Translocation and Cytoplasm (AID 2284000);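 further: hits raise the red nucleolar to cytoplasm ratio above vehicle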
Outline: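 Read-out first: nucleolar-to-cytoplasm ratio of red (AR-RFP) signal, quantified by high-content imaging in U2OS cells co-expressing TIF2-GFP. Activity is scored as signal increase over DMSO. Single-point screening used 20 uM final (0.2% DMSO).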

[7] = CCTE_Shafer_MEA_acute_spike_number: CCTE's Neural Acute Assay for Total Number of Spikes, Shafer Lab (AID 2284008; active means hit-call score of the fitted dose curve at least 0.9, where 1 is the maximum; inactive means score below 0.9;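 on AC50: curve fitted for decrease in spike count so AC50 reflects inhibitors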)
Outline: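 Total spike count from 40 min recordings before and during compound exposure (0.03-40 uM), given as per-well percent change. Cortical cultures from rat, DIV 13 or 15, 37 C; adaptive detection threshold 8x rms noise.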

[8] = CCTE_Simmons_MITO_basal_resp_rate: CCTE's HepG2 Seahorse XF Respirometric Screening Assay at Basal Respiratory State, Simmons Lab (AID 2284001; active means hit-call score of the fitted dose curve at least 0.9, where 1 is the maximum; inactive means score below 0.9); conditions: actives raise or lower the signal
Outline: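 HepG2 respirometry; 7-pt titration 125 nM–100 uM final; kinetic OCR at 6 min intervals for 72 min; n=3 biological, technical singles; DMSO baseline, gain or loss fit; fenpyroximate (decrease) and 2,4-DNP (increase) controls.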

[9] = CCTE_Simmons_MITO_viability: CellTiter-Glo Viability Assessment for CCTE's HepG2 Seahorse XF Respirometric Screening Assay [post-hoc], Simmons Lab (AID 2284007);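 on AC50: cells exposed to chemical for 90 min before the ATP read; actives lower ATP signal relative to DMSO baseline meaning reduced viability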
Outline: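 HepG2 cells exposed 90 min to 7 concentrations from 125 nM to 100 uM final, then ATP measured by luciferase luminescence. Three biological replicates per concentration; DMSO vehicle; dichlone control at 10 nM–100 uM.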

For `Cc1oc(-c2ccccc2)nc1CCOc1ccc(C[C@H](Nc2ccccc2C(=O)c2ccccc2)C(=O)O)cc1`, the outcome [1] was “inactive”, the outcome [2] was “inactive” and the AC50 (DIO1 (gene 1733)) was 72.1 µM (active). The AC50 [3] was 67.6 µM (active), the outcome [4] was “inactive” and the outcome [5] was “inactive”. The outcome [6] was “inactive”.
For `CC(C)(C)c1cc(C(C)(C)C)c(O)c(C(C)(C)C)c1`, the outcome [7] was “inactive”.
For `CCCCC[C@H](O)CC(=O)CCc1ccc(O)c(OC)c1`, the outcome [3] was “inactive”, the outcome [5] was “inactive” and the outcome [6] was “inactive”.
For `ClC1=C(Cl)C(Cl)(Cl)C(Cl)=C1Cl`, the AC50 (DIO1 (gene 1733)) was 78.5 µM (active).
For `COc1cc(CCC(=O)CC(=O)CCc2ccc(O)c(OC)c2)ccc1O`, the AC50 [3] was 26.6 µM (active), the outcome [5] was “inactive” and the outcome [6] was “inactive”.
In the case of `CC[C@H](c1ccc(O)cc1)[C@@H](CC)c1ccc(O)cc1`, the AC50 [3] is reported as 50 µM (active), the AC50 [4] is reported as 50 µM (active) and the outcome [5] is reported as “inactive”. The AC50 [6] was 50 µM (active), the AC50 [8] was 20.8 µM (active) and the AC50 [9] was 12.6 µM (active). The outcome [7] was “inactive”.
With `NC(=O)N(O)[C@@H]1C=C[C@H](Oc2cccc(Oc3ccc(F)cc3)c2)C1` the AC50 [8] was 22.1 µM (active), the outcome [9] was “inactive” and the outcome [7] was “inactive”.
For `CCCCCCCCCCCCN1CCCC1=O`, the AC50 (DIO1 (gene 1733)) was 159 µM (active), the AC50 [8] was 31.4 µM (active) and the outcome [9] was “inactive”. For the same compound, the outcome [7] was “inactive”.
For `CC(C)CCCCCCOC(=O)CCCCC(=O)OCCCCCCC(C)C`, the outcome [7] was “inactive”.
In the case of `O=C(/C=C/c1ccc(O)cc1)CC(=O)/C=C/c1ccc(O)cc1`, the AC50 [3] is reported as 16.3 µM (active), the outcome [4] is reported as “inactive” and the outcome [5] is reported as “inactive”. The outcome [6] was “inactive”.
With `CCCOc1sc(C(=O)N2CCC(c3cc(CN)ccc3F)CC2)c(C)c1Br` the outcome [3] was “inactive”, the AC50 [4] was 7.93 µM (active) and the outcome [5] was “inactive”. For the same compound, the AC50 [6] was 8.47 µM (active) and the outcome [7] was “inactive”.
With `Nc1cccc2c(N)cccc12` the AC50 [3] was 33.3 µM (active), the outcome [4] was “inactive” and the outcome [5] was “inactive”. For the same compound, the outcome [6] was “inactive”, the outcome [8] was “inactive” and the outcome [9] was “inactive”.
For `Cc1cc(CCN2CCN(c3nsc4ccccc34)CC2)cc2c1NC(=O)CC2(C)C`, the AC50 [3] was 50 µM (active), the outcome [5] was “inactive” and the outcome [6] was “inactive”. For the same compound, the AC50 [8] was 12.2 µM (active), the AC50 [9] was 9.34 µM (active) and the AC50 [7] was 8.94 µM (active).
In the case of `O=[N+]([O-])c1ccc(O)cc1`, the AC50 [8] is reported as 66.5 µM (active) and 66 µM (active) and the outcome [9] is reported as “inactive”.
In the case of `CC(C)(C)c1ccc(O)c(C(C)(C)C)c1`, the AC50 (DIO1 (gene 1733)) is reported as 108 µM (active).
In the case of `CC(=O)CC(C)(C)O`, the outcome [3] is reported as “inactive”, the outcome [4] is reported as “inactive” and the outcome [5] is reported as “inactive”. For the same compound, the outcome [6] was “inactive”.
For `CN1CCN(c2ccccc2/C=C2\SCCN(c3ccc(Cl)c(Cl)c3)C2=O)CC1`, the outcome [8] was “inactive” and the AC50 [7] was 10.3 µM (active).
In the case of `CC(=O)NC1(c2cccc(F)c2)CCN(CC[C@@]2(c3ccc(Cl)c(Cl)c3)CN(c3ccccc3)C(=O)CO2)CC1`, the AC50 [7] is reported as 1.47 µM (active).
For `COCC(C)OCC(C)O` (centres undefined), the outcome [4] was “inactive”, the outcome [5] was “inactive” and the outcome [6] was “inactive”.
With `OCCC(F)(F)C(F)(F)C(F)(F)C(F)(F)C(F)(F)C(F)(F)C(F)(F)C(F)(F)F` the outcome [4] was “inactive”, the outcome [5] was “inactive” and the outcome [6] was “inactive”. For the same compound, the outcome [7] was “inactive”.
With `CCc1ccc(CCOc2ccc(CC3SC(=O)NC3=O)cc2)nc1` (centres undefined) the outcome [7] was “inactive”.
For `O=c1c(-c2ccc(O)cc2)coc2cc(O)ccc12`, the AC50 (DIO1 (gene 1733)) was 17.2 µM (active), the outcome [3] was “inactive” and the AC50 [7] was 3.28 µM (active).
For `N#C[C@@H]1CC(F)(F)CN1C(=O)CNC1CC2CCC(C1)N2c1ncccn1` (some centres undefined), the outcome [3] was “inactive”, the outcome [4] was “inactive” and the outcome [5] was “inactive”. For the same compound, the outcome [6] was “inactive”.
In the case of `c1ccc2c(c1)ccc1ccccc12`, the AC50 [3] is reported as 33.7 µM (active), the outcome [4] is reported as “inactive” and the outcome [5] is reported as “inactive”. The outcome [6] was “inactive”.
With `CCc1nn(C2CCCCC2)c2cc(C3(C#N)CCC(C(=O)O)CC3)ccc12` (centres undefined) the AC50 [8] was 15.6 µM (active) and the outcome [9] was “inactive”.
With `CCCCCCCCCCCCCCCS(=O)(=O)Oc1ccccc1` the outcome [7] was “inactive”.
In the case of `CCC(=C(c1ccc(O)cc1)c1ccc(OCCN(C)C)cc1)c1ccccc1`, the AC50 [1] is reported as 76.1 µM (active), the AC50 [2] is reported as 80.8 µM (active) and the AC50 (DIO1 (gene 1733)) is reported as 46.5 µM (active). For the same compound, the outcome [3] was “inactive”, the AC50 [4] was 22.5 µM (active) and the outcome [5] was “inactive”. The AC50 [6] was 26.2 µM (active) and the outcome [7] was “inactive”.
With `CCCOC(=O)c1ccc(O)cc1` the AC50 [8] was 35.8 µM (active) and the outcome [9] was “inactive”.
In the case of `Oc1cc2ccccc2c2ccccc12`, the AC50 [3] is reported as 3.25 µM (active), the outcome [4] is reported as “inactive” and the AC50 [5] is reported as 3.08 µM (active). The outcome [6] was “inactive”, the AC50 [8] was 28.6 µM (active) and the AC50 [9] was 6.92 µM (active). The outcome [7] was “inactive”.
In the case of `CC#C[C@]1(O)CC[C@H]2[C@@H]3CCC4=CC(=O)CCC4=C3[C@@H](c3ccc(N(C)C)cc3)C[C@@]21C`, the AC50 [7] is reported as 1.74 µM (active) and 2.84 µM (active).
For `OC1CCC(C2CCCCC2)CC1` (centres undefined), the AC50 [8] was 50 µM (active), the outcome [9] was “inactive” and the AC50 [7] was 20 µM (active).
In the case of `CN1CCC[C@H]1c1cccnc1`, the outcome [7] is reported as “inactive”.
For `CN(C)C=O`, the outcome [7] was “inactive”.
For `NC(=O)N1C(=O)C(C(=O)c2cc(Cl)cs2)c2cc(F)c(Cl)cc21` (centres undefined), the AC50 (DIO1 (gene 1733)) was 37.4 µM (active), the outcome [3] was “inactive” and the outcome [4] was “inactive”. The outcome [5] was “inactive”, the outcome [6] was “inactive” and the AC50 [8] was 5.91 µM (active). The AC50 [9] was 2.3 µM (active).
For `CCCCCCCCCCCCc1ccccc1S(=O)(=O)O`, the AC50 (DIO1 (gene 1733)) was 96.3 µM (active), the AC50 [3] was 83 µM (active) and the AC50 [4] was 90.7 µM (active). For the same compound, the outcome [5] was “inactive”, the AC50 [6] was 90.9 µM (active) and the outcome [7] was “inactive”.
For `O=C(O)c1ccccc1C(c1ccc(O)cc1)c1ccc(O)cc1`, the outcome [7] was “inactive”.
With `O=C(O)Cc1cc(I)c(Oc2cc(I)c(O)c(I)c2)c(I)c1` the outcome [1] was “inactive”, the outcome [2] was “inactive” and the outcome [8] was “inactive”. The outcome [9] was “inactive”.
